# Reference: PubChem BioAssay AID2358 (The Scripps Research Institute Molecular Screening Center, 2010)
# Hit rate of the full screen: of about 1,900 compounds, about 1,000 (53%) were called active.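 The calls were made as follows: active = mean PP1 inhibition above a set limit taken from the earlier primary screen (cut at about 15% in these data); inactive = the rest.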 So high a share suggests a set chosen from earlier hits. A selection follows.
# Biological target: Serine/threonine-protein phosphatase PP1-alpha catalytic subunit (Homo sapiens) (UniProt P62136)
# Sequence (P62136 whole entry, looked up): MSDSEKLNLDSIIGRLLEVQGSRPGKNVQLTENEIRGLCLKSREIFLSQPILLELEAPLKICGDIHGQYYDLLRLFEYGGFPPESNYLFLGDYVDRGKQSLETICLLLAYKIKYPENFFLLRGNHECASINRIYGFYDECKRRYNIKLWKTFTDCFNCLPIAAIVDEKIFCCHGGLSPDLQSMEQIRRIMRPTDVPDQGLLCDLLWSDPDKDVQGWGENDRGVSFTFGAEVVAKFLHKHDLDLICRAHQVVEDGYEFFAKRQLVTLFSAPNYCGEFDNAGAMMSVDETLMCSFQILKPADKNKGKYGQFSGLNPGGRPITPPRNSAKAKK
# Experiment: PP1 phosphatase inhibitors, confirmation, biochemical, fluorescence, OMFP substrate, triplicate (AID 2358)
# Settings: purified PP1alpha, at 6.7 µM, stronger effect = higher value
row,SMILES,inhibition
1,CCOP(=O)(OCC)C(O)c1ccc(OC)cc1OC (stereo not drawn),-5.49% (inactive)
2,O=c1[nH]c(CN2CC=C(c3ccccc3)CC2)nc2scc(-c3cccs3)c12,19.9% (active)
3,O=C(O)c1ccccc1NC(=O)C1C2CCC(O2)C1C(=O)O (stereo not drawn),13.2% (inactive)
